# From PubChem BioAssay (NCATS)
# Records with an inconclusive call do not appear. Where a call stands in place of a potency, no number is given. Activity calls are given as the source filed them. Unless noted, the call rests on the fitted dose curve; in most records, active means well fitted curve in the direction sought with a large enough effect; inconclusive means small, poorly fitted or top-dose-only effect, or another doubt; inactive means no such curve, though single readings can be large; an effect the other way counts as inactive or inconclusive.
# Tests used:
# [1] = qHTS for differential inhibitors of proliferation of Plasmodium falciparum line W2 (AID 1883); conditions: Potency: Plasmodium falciparum W2 proliferation inhibition;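 further: potency means the concentration at half of the fitted maximal effect; parasites grown with compound for 72 h before lysis and staining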
# [2] = qHTS Assay for Modulators of Human Peripheral Myelin Protein 22 (PMP22) Expression/Activity (AID 1967; active means well fitted curve in the direction sought with a large enough effect in the signal ratio; the % refers to the signal ratio)
# Procedure, shortened: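 Luminescence ratio of Pmp22 promoter-driven green luciferase to EF-alpha-driven red luciferase, in engineered mouse MSC80 Schwann cells, served as read-out. Compounds were incubated 24h; untreated cells defined 0% Activity; curves were classified by r2, magnitude and activity.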
# [3] = target: RecQ-like DNA helicase BLM (Homo sapiens) (UniProt P54132); test: qHTS Validation Assay for Inhibitors of Bloom's syndrome helicase (BLM) (AID 2364); further: potency means the concentration at half of the fitted maximal effect
# Procedure, shortened: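 Forked 20-bp duplex substrate (200 nM, TAMRA/BHQ-2) plus 2 mM ATP added after 15 min compound preincubation with 50 nM enzyme, pH 8.0, poly(dI-dC) 2.5 ug/ml. Strand separation followed by fluorescence (525/598 nm) over 2 h, normalized to enzyme-free and DMSO controls.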
# [4] = Validation screen for small molecules that induce DNA re-replication in MCF 10A normal breast cells (AID 463097); further: potency means the concentration at half of the fitted maximal effect; nearly all actives have a fitted effect of over 60% in size
# Procedure, shortened: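 Image-based qHTS: normal breast cells are incubated with compound for 48 hr, stained with Hoechst, and scanned for total nuclear fluorescence. Compounds raising the fraction of nuclei with elevated DNA content count as re-replication inducers.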
# [5] = target: M-phase phosphoprotein 8 (Homo sapiens) (UniProt Q99549); test: qHTS Validation Assay for Inhibitors for MPP8 Chromodomain Interactions with Methylated Histone Tails (AID 488949); further: potency means the concentration at half of the fitted maximal effect; nearly all actives have a fitted effect of over 55% in size
# Procedure, shortened: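 50 nM MPP8 + 50 nM b-H3K9me3 peptide, PBS pH 7.4/0.01% Tween-20, 30 min RT; + cpd 30 min RT; + AlphaScreen donor/Ni-chelate acceptor beads 10 ug/mL final, 30 min dark; luminescence read.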
# [6] = target: Transient receptor potential cation channel subfamily V member 1 (Homo sapiens) (UniProt Q8NER1); test: HTS Assay for Compounds that Act as Enhancers of the Vanilloid Receptor 1 (AID 488979)
# Procedure, shortened: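 Calcium influx kinetics via Fluo-8 (480/520 nm) in TRPV1-expressing cells, 2000/well cultured overnight at 35.5C. Compound-alone read 3 min (agonist phase), followed by EC20 capsaicin challenge for 2 min (enhancer phase).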
# [7] = target: Thyrotropin receptor (Homo sapiens) (UniProt P16473); test: qHTS Assay for Antagonists of the Thyroid Stimulating Hormone Receptor (AID 488980); further: series mostly up to about 58 µM
# Procedure, shortened: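 Readout is cAMP by HTRF competition between cellular cAMP and cAMP-d2 for a cryptate-labelled antibody. Antagonism was assessed in TSHR-transfected HEK293 cells stimulated with 4 nM TSH (EC80, final) in the presence of RO 20-1724.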
# [8] = target: Galactokinase (Homo sapiens) (UniProt P51570); test: qHTS Validation Assay for Inhibitors of Human Galactokinase (GALK) (AID 493189)
# Procedure, shortened: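 5 nM GALK / 100 uM galactose / 35 uM ATP, 20 mM HEPES pH8.0, 5 mM MgCl2, 60 mM NaCl, 1 mM DTT, 0.01% BSA (final). RT 1 h; Kinase-Glo Plus luminescence.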
# [9] = Validation screen for small molecules that induce DNA re-replication in SW480 colon adenocarcinoma cells (AID 504364)
# Procedure, shortened: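 Read-out: total Hoechst intensity of nuclei by fluorescence scanning imager; hits raise the fraction of nuclei with elevated DNA content. Cells received compound for 48 hr at 37 C before a 40 min stain.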
# [10] = target: Voltage-gated inwardly rectifying potassium channel KCNH2 (Homo sapiens) (UniProt Q12809); test: qHTS Assay for Small Molecule Inhibitors of the Human hERG Channel Activity (AID 588834);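 further: top concentration of the series differs between compounds; lower thallium flux fluorescence means stronger hERG block; nearly all actives have a fitted effect of over 50% in size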
# Procedure, shortened: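 Step 1: BacMam hERG transduction of U2OS, 4 hrs RT. Step 2: overnight 37 °C, plate 2000 cells/well, 4 hr. Step 3: FluxOR load, compound 10 min, stimulate, read fluorescence.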
# [11] = P-glycoprotein substrates identified in KB-8-5-11 adenocarcinoma cell line, qHTS therapeutic library screen (AID 1346987); further: series mostly up to about 44 µM; nearly all actives have a fitted effect of over 65% in size
# Procedure, shortened: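 In this qHTS, P-gp-rich KB-8-5-11 cells received library compounds across a concentration range. Viability was quantified by luminescence after 72 h at 37 degree C.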
# [12] = qHTS to identify inhibitors of the type 1 interferon - major histocompatibility complex class I in skeletal muscle: primary screen against the NCATS Mechanism Interrogation Plate v5.0 (MIPE) Libary (AID 1347411); further: nearly all actives have a fitted effect of over 65% in size
# Procedure, shortened: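 HLA-B HiBit myoblasts, dexamethasone-free medium + 4 ng/ml IFN-b, 24 h compound, 11-pt 1:3 from 46 uM final. Readout: Nano-Glo HiBiT lytic luminescence after 10 min lysis, RT.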
# [13] = target: N-terminal Xaa-Pro-Lys N-methyltransferase 1 (Homo sapiens) (UniProt Q9BV86); test: Confirmatory qHTS for Inhibitors of N-terminal methyltransferase 1 (NTMT1): MTaseGlo Assay (AID 1645874); further: potency means the concentration at half of the fitted maximal effect; nearly all actives have a fitted effect of over 65% in size
# Procedure, shortened: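 Enzyme mix (125 nM NTMT1, 100 uM SAM) + compound, 15 min RT; + 1 uM SPKRIA, 30 min RT, dark; MTase-Glo reagent 30 min, detection solution 30 min; luminescence. % inhibition vs no-enzyme/DMSO controls, 4-parameter Hill fit.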
# [14] = Primary qHTS for inhibitors of nuclear receptor binding SET domain protein 2 (NSD2) in an isogenic RCH-ACV NSD2 p.E1099K mutant (9B) (AID 1645876); further: nearly all actives have a fitted effect of over 70% in size
# [15] = Primary qHTS for inhibitors of nuclear receptor binding SET domain protein 2 (NSD2) in an RCH-ACV wild type WT cells (2C) (AID 1645877); further: nearly all actives have a fitted effect of over 70% in size
# [16] = target: Glutathione peroxidase 1 (Homo sapiens) (UniProt P07203); test: Primary qHTS Assay for Inhibitors of Recombinant Selenoprotein Glutathione Peroxidase 1 (GPX1) (AID 1845191); further: nearly all actives have a fitted effect of over 65% in size
# Procedure, shortened: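 NADPH consumption tracked by fluorescence at 340/450 nm between t=0 and t=15 min, room temperature. Final mix: 10 nM GPX1, 100 nM glutathione reductase, 1 mM GSH, 0.5 mM NADPH, 0.5 mM cumene hydroperoxide, 0.01% BSA; 30 min compound–enzyme preincubation.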
# [17] = target: Phospholipid hydroperoxide glutathione peroxidase GPX4 (Homo sapiens) (UniProt P36969); test: Primary qHTS Assay for Inhibitors of Recombinant Selenoprotein Glutathione Peroxidase 4 (GPX4) (AID 1845192); conditions: outcome: dose series up to 50 µM unless noted
# Procedure, shortened: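 NADPH consumption followed by fluorescence at 340/450 nm, t=0 and after 15 min at room temperature. Reaction started with cumene hydroperoxide (0.5 mM final) after 30 min compound–GPX4 preincubation; final 200 nM GPX4, 100 nM GR, 1 mM GSH, 0.5 mM NADPH.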
# [18] = qHTS drug screen for cell cycle checkpoint inhibitors in PARPi-resistant BRCA-mutant ovarian cancer cell lines. (AID 1963452; calls by dose curve); conditions: PEO1/OlaR viability, CellTiter-Glo luminescence, 96 h, stronger effect = lower value
# Procedure, shortened: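 PEO1, PEO4 and PEO1/OlaR ovarian cancer cells, 600 per well, exposed 96 h at 37C to a dilution series. Viability read by CellTiter-Glo luminescence, normalized to DMSO and empty wells; activity summarized as Z-AUC.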
# Chain of Glutathione peroxidase 1 (Homo sapiens) (P07203 whole entry, looked up): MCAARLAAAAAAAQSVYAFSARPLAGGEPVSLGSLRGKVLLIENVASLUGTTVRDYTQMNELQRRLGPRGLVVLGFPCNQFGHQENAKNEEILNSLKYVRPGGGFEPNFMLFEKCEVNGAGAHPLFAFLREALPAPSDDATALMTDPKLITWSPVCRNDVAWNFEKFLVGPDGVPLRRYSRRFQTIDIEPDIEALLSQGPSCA
# Chain of Thyrotropin receptor (Homo sapiens) (P16473 whole entry, looked up): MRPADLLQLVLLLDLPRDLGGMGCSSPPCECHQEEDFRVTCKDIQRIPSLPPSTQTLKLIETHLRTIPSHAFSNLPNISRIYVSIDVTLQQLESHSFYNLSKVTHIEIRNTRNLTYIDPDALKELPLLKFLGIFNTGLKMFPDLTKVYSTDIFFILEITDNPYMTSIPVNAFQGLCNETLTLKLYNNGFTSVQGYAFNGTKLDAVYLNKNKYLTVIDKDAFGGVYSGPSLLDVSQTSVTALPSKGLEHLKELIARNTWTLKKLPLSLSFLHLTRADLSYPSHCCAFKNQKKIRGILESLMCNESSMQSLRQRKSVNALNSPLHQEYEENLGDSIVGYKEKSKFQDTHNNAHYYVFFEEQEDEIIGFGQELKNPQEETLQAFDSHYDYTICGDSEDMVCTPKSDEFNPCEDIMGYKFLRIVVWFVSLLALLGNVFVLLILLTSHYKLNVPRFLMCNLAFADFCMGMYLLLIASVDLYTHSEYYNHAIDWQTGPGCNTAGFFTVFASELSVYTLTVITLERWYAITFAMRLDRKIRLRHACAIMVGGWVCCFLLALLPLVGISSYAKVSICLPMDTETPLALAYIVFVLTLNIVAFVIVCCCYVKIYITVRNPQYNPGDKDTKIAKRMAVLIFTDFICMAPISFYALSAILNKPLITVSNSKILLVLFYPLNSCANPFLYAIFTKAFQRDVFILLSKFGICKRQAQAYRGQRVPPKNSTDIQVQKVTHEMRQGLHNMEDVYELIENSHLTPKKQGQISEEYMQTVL
# Chain of Galactokinase (Homo sapiens) (P51570 whole entry, looked up): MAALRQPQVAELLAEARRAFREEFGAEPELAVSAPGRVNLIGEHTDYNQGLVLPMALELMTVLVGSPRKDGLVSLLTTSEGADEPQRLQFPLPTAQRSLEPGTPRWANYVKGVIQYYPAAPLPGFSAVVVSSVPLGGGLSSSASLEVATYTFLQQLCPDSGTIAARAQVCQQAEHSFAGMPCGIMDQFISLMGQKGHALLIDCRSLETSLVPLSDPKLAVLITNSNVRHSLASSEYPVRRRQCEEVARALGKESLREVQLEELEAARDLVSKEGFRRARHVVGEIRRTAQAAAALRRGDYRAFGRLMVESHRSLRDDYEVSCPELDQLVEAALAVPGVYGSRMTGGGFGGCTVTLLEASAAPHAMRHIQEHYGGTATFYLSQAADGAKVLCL
# Chain of RecQ-like DNA helicase BLM (Homo sapiens) (P54132 whole entry, looked up): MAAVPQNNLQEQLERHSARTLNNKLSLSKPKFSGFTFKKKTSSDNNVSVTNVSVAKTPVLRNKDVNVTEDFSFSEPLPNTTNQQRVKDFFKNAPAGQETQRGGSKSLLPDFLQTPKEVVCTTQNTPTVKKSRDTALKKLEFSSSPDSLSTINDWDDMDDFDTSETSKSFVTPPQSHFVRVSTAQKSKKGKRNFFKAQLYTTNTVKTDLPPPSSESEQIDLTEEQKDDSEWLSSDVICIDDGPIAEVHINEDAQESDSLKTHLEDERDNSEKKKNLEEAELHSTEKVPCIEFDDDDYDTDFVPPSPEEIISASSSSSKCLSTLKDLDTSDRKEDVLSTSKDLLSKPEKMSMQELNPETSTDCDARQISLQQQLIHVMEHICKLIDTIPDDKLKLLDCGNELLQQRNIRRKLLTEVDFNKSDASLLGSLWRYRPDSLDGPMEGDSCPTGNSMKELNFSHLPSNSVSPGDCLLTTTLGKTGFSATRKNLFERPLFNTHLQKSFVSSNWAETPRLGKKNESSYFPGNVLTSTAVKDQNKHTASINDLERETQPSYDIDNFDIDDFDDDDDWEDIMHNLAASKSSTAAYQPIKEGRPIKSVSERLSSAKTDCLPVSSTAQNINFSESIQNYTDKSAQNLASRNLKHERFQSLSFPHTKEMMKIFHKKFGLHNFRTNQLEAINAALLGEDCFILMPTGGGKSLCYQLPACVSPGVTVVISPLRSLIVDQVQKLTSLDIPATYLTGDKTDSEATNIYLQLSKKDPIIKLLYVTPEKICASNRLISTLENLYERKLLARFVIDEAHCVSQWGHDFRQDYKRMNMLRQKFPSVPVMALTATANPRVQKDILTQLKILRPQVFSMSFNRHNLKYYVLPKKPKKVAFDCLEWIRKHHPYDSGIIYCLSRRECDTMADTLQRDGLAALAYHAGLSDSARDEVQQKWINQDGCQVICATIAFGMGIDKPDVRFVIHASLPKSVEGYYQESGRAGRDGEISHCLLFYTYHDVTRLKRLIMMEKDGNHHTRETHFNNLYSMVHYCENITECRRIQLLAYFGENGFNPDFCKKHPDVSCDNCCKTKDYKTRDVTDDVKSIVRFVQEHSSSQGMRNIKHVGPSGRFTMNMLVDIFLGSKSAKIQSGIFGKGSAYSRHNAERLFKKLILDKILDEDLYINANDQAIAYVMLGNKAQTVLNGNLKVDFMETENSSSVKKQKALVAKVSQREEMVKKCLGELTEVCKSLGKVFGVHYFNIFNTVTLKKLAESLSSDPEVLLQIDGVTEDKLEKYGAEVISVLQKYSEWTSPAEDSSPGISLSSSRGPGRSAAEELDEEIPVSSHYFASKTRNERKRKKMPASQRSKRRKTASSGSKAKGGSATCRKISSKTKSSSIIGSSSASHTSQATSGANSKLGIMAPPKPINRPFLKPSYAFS
# Chain of Phospholipid hydroperoxide glutathione peroxidase GPX4 (Homo sapiens) (P36969 whole entry, looked up): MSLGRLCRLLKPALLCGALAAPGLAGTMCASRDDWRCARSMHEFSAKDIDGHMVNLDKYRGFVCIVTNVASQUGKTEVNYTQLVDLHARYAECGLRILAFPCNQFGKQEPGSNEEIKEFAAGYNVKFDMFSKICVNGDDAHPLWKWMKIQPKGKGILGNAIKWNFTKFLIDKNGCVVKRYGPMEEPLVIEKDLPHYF
# Chain of Voltage-gated inwardly rectifying potassium channel KCNH2 (Homo sapiens) (Q12809 whole entry, looked up): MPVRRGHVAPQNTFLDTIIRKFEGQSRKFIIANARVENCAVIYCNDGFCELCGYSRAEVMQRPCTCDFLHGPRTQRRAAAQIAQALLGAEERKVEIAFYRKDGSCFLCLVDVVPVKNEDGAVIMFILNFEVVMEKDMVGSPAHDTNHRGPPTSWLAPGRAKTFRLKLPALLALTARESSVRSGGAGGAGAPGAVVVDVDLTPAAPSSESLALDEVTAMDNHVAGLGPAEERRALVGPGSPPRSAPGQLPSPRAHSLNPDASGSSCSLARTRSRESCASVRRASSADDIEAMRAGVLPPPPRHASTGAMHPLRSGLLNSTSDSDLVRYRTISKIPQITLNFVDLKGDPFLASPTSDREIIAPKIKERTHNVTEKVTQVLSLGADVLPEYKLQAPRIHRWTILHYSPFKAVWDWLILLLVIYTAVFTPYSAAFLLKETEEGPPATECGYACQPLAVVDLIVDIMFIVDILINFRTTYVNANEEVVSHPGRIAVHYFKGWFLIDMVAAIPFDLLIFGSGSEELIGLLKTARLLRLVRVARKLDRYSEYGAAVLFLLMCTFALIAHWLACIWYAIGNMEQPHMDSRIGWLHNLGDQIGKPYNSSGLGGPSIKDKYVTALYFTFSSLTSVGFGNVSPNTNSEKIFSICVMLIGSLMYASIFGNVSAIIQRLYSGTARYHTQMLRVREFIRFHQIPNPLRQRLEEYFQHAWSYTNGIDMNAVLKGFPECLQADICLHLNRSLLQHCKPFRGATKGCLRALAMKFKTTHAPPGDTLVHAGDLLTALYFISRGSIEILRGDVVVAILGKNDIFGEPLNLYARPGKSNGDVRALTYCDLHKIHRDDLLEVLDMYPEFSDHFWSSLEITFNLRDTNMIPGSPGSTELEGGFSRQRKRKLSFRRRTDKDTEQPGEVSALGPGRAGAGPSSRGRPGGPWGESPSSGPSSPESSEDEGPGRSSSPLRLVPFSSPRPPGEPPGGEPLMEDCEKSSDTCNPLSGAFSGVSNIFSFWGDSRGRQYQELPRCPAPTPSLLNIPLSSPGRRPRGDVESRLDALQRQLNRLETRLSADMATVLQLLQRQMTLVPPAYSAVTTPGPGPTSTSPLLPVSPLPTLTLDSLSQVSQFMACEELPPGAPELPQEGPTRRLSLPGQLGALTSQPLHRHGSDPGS
# Chain of M-phase phosphoprotein 8 (Homo sapiens) (Q99549 whole entry, looked up): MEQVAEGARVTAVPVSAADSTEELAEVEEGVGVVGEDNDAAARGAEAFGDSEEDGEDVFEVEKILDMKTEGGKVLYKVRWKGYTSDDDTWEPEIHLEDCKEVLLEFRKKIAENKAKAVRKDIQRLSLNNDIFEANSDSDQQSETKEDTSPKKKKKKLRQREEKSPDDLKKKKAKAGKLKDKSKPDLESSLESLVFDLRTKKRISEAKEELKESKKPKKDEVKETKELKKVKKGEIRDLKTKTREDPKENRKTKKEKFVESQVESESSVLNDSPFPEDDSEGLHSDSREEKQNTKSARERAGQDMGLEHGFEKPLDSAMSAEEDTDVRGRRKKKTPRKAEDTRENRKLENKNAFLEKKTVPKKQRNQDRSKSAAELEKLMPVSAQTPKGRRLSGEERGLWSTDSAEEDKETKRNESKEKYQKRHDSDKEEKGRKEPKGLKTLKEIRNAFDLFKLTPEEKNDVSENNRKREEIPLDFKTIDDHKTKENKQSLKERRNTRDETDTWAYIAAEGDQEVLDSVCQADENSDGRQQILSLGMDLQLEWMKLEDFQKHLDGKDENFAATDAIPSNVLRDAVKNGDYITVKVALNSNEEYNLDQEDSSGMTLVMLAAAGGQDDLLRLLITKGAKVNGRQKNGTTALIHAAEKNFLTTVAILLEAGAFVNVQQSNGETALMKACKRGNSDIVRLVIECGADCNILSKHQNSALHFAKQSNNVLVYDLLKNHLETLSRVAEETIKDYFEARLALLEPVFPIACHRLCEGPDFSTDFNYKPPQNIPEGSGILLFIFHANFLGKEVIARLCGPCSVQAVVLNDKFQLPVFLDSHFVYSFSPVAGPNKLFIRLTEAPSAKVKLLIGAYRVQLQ
structure (smiles),measurement,setting,value
CC(C)=CCC/C(C)=C/CC/C(C)=C/CSc1ccccc1C(=O)O,Potency,[1],11.2 µM (active)
same,outcome,[2],inactive
same,Potency,[3],31.6 µM (active)
same,Potency,[4],11.2 µM (active)
same,Potency,[5],56.2 µM (active)
same,outcome,[6],inactive
same,outcome,[7],inactive
same,outcome,[8],inactive
same,outcome,[9],inactive
same,Potency,[10],inactive
same,Potency,[11],inactive
same,Potency,[12],inactive
same,Potency,[13],39.8 µM (active)
same,Potency,[14],inactive
same,Potency,[15],inactive
same,Potency,[16],inactive
same,Potency,[17],16.1 µM (active)
same,Z-AUC,[18],0.993 (inactive)
same,Z-AUC,[18]; measured here: PEO1 parental Z-AUC,0.837
same,Z-AUC,[18]; measured here: PEO4 Z-AUC,0.897
